PubChem BioAssay (NCI)
The panel holds about 83,000 compounds, 20% with a hit somewhere; the sample as a whole holds those more often.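 Cells were grown in 96-well plates and exposed to the test compound at a single concentration for 48 hours; results are reported as percent growth, with values below 10 considered active.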 Active and inactive are the calls of the source.

system: MDA-MB-468 breast; assay: NCI-60 one-dose screen, 48 h (100 = growth as untreated, 0 = no growth, -100 = all killed); details: 10 µM unless noted

| SMILES | growth |
| --- | --- |
| CCCCCCCCCCCCN1C(C)=CS/C1=C\C=C\c1scc(C)[n+]1CCCCCCCCCCCC | -23% (active) |
| O=C1c2cccnc2C(=O)c2c1c(C(=O)OCCCN1CCOCC1)c1ccccn21 | 4.71% (active) |
| O=C(c1nnc(Nc2ccccc2Br)o1)c1c[nH]c2ccccc12 | 103% (inactive) |
| CCN(CC)CCNc1c(C)cc(CO)c(Cl)c1C | -8.33% (active) |
| Oc1c(C(Nc2cccc3ccccc23)c2ccccc2)ccc2cccnc12 (stereo not given) | 26.7% (inactive) |
| COc1ccc(CCN2C(=O)CSC2=S)cc1 | 12.9% (inactive) |
| OC(c1ccccc1)C(NCc1ccccc1)c1ccccc1 (stereo not given) | 95.4% (inactive) |
| Cc1nc2ccc(Nc3nc(NCCN4CCOCC4)nc(Nc4ccc(F)cc4)n3)cc2n1Cc1ccccc1 | 14% (inactive) |
| CCOC(=O)/C(C#N)=C/c1cccc(C)c1 | 90.9% (inactive) |
| O=C(Nc1ccc(-n2cc(-c3ccncc3)c(-c3ccc(Cl)c(O)c3)n2)cc1)Nc1cc(C(F)(F)F)cc(C(F)(F)F)c1 | 13.9% (inactive) |
| CNC(=O)c1cc(Oc2ccc(NC(=O)Nc3cc(C(C)(C)C)nn3-c3ccc4ncccc4c3)c(F)c2)ccn1 | -61.8% (active) |
| CCNC(=O)Oc1ccc[nH]c1=O | 86.9% (inactive) |
| Cn1cc(-c2nonc2-c2cn(C)c3ccc(F)cc23)c2ccccc21 | 0.775% (active) |
| O=C1c2ccccc2Cc2cccc(Cl)c21 | 92.7% (inactive) |
| C#CCOc1ccc(C(Nc2ccc(OC)cc2)c2nnnn2C2CCCCC2)cc1 (stereo not given) | 101% (inactive) |
| CC(C)CCNCC(C)(C)O | 112% (inactive) |
| Cc1ccc2c(n1)C[C@H](C(C)(C)O)CC[C@H]2C | 108% (inactive) |
| Cc1nc2sc(C(=O)Nc3cccc4ccccc34)c(N)c2cc1C(=O)/C=C/c1ccccc1 | -3.46% (active) |
| CN(C)c1ccc2cc3c(cc2c1)Oc1ccccc1N3.[Cl][Zn][Cl] | -10.4% (active) |
| O=C(Nc1ccc(CN2CCOCC2)c(C(F)(F)F)c1)c1nc2ccc3[nH]ncc3c2c2c1CCCC2 | 97.2% (inactive) |

| SMILES | growth |
| --- | --- |
| O=C(/C=C/c1csc(Br)n1)NO | 19% (inactive) |
| O=C1OCC2=C1C(c1ccc(Cl)c(Cl)c1)c1cc3c(cc1N2CCO)CCC3 (stereo not given) | 22.9% (inactive) |
| COc1ccc(/C=C/c2nc(Nc3ccc(S(=O)(=O)Nc4cc(C)on4)cc3)c3ccccc3n2)cc1 | 29.9% (inactive) |
| O=C1OCC2=C1C(c1cccc(Cl)c1)c1cc3c(cc1N2CCO)OCCO3 (stereo not given) | 9.02% (active) |
| COc1cc(-c2nn(-c3cccc(NC(=O)Nc4ccc(Cl)c(Cl)c4)c3)cc2-c2ccncc2)ccc1Cl | 2.14% (active) |
| COC(=O)c1nc(=S)[nH]c(C(=O)OC)c1C(=O)c1ccc2ccccc2c1 | 90% (inactive) |
| CCCC(=O)Oc1ccc(/C(=C(\C)c2ccc(Cl)cc2)c2ccc(OCCN(CC)CC)cc2)cc1 | -64.1% (active) |
| COc1cc(Cl)cc(-c2nn(-c3cccc(NC(=O)c4ccc(Cl)c(Cl)c4)c3)cc2-c2ccncc2)c1 | 54.6% (inactive) |
| NCCNc1nc2ccc(F)cc2c2c(=O)c3cc(F)ccc3sc12 | 45.3% (inactive) |
| N/C(=N\O)c1cn(C2OC(CO)C(O)C2O)c2ncnc(N)c12 (stereo not given) | -23.4% (active) |
| CC1OC(OC2C(OC3CCC4(C)C(CCC5(C)C4CC=C4C6CC(C)(C)CCC6(CO)C(O)CC45C)C3(C)C)OC(C(=O)O)C(OC3OC(COC4OC(CO)C(O)C(O)C4O)C(O)C(O)C3O)C2O)C(O)C(O)C1O (stereo not given) | -80.5% (active) |
| CCCCCCNC(=O)Oc1ccc(/C(=C(\C)c2ccc(Cl)cc2)c2ccc(OCCN3CCCCC3)cc2)cc1 | 25.1% (inactive) |
| CCOc1nc(-c2ccccc2)cc2c(O)c(C(=O)NCCCO)[nH]c(=O)c12 | 95% (inactive) |
| O=c1c2cccc3c(Nc4ccc(F)cc4)ccc(c32)c2nc3ccccc3n12 | -43.8% (active) |
| N#Cc1c(N)nc(N)nc1Nc1ccc(Br)cc1 | 89.6% (inactive) |
| Cc1c(-c2ccc(O)cc2)n(Cc2ccc(OCCN3CCCCCC3)cc2)c2ccc(O)cc12 | 74% (inactive) |
| CSc1nc2ncncc2[nH]1 | 103% (inactive) |
| CCCCCCCCOc1ccc(/C=N/Nc2cc(C)nc3ccc(Cl)cc23)cc1 | -49.9% (active) |
| C=CCN1C(=O)/C(=c2\sc3n(c2=O)C2C(NN=3)N(CC)C(=O)N2CC)c2ccccc21 (stereo not given) | 16.3% (inactive) |
| COc1ccc(NC(=O)n2nc(/C=C\c3ccc(O)c(OC)c3)cc2/C=C\c2ccc(O)c(OC)c2)cc1 | 34.7% (inactive) |
